Measurements as given in PubChem BioAssay (Tox21).
Results filed as inconclusive are left out. Calls of active or inactive are those of the source. Unless noted, calls follow the shape of the dose curve; as a rule, active = well fitted curve in the direction sought with a large enough effect in the repeat runs; inconclusive = weak or mixed curves; inactive = no such curve, though single readings can be large; an effect the other way counts as inactive or inconclusive.

What was measured:
[1] = qHTS assay for small molecule agonists of the p53 signaling pathway (AID 651631; calls by dose curve; also: nearly all actives have a fitted effect of over 15% in size)
Outline: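 Readout was fluorescence from the LiveBLAzer FRET substrate, applied for 2 h at room temperature after 16 h compound exposure at 37 °C. Cells were the p53RE-bla HCT-116 line, with beta-lactamase driven by p53 response elements.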

[2] = qHTS assay for small molecules that induce genotoxicity in human embryonic kidney cells expressing luciferase-tagged ATAD5 (AID 651632); also: nearly all actives have a fitted effect of over 15% in size
Outline: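 Cells were seeded at 2,000 per well, dosed with compound, and incubated 16 hr at 37C in 5% CO2. Luciferase activity was then quantified after a 30 min room-temperature incubation with Amplite.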

[3] = qHTS assay for small molecule agonists of the p53 signaling pathway - cell viability (AID 651633; calls by dose curve; also: series mostly up to about 83 µM; nearly all actives have a fitted effect of over 30% in size)
Outline: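 p53RE-bla cells, seeded at 4,000 per well and rested 5 h at 37 C/5% CO2, received compounds in DMSO for 16 h at 37 C. CellTiter-Glo was then added, and luminescence was read after 30 min at room temperature to gauge cytotoxicity.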

[4] = qHTS assay for small molecules that induce genotoxicity in human embryonic kidney cells expressing luciferase-tagged ATAD5 - cell viability (AID 651634; calls by dose curve; also: nearly all actives have a fitted effect of over 25% in size)
Outline: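 Cells (HEK293T, luciferase-tagged ATAD5) are seeded at 2,000 per well, dosed with compound or DMSO vehicle, and incubated 15.5 hr at 37C and 5% CO2. CellTiter-Fluor is added for 30 min before fluorescence is measured.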

[5] = qHTS assay for small molecule disruptors of the mitochondrial membrane potential - cell viability (AID 720634; calls by dose curve;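 also: human HepG2 liver cancer cells; series mostly up to about 83 µM; nearly all actives have a fitted effect of over 20% in size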)
Outline: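 Cytotoxicity was measured by ATP quantitation in HepG2 wells that had first been treated with compound for 1 hr and stained with m-MPI dye; CellTiter-Glo incubation was 30 min at room temperature.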

[6] = qHTS assay for small molecule disruptors of the mitochondrial membrane potential (AID 720635)
Outline: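 HepG2 cells (2,000/well) attached overnight at 37C, then took compound for 1 hr at 37C, 5% CO2. Mito-MPS dye was added for 30 min; fluorescence was read at 490/535 nm (monomers) and 540/590 nm (aggregates).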

[7] = qHTS assay to test for compound auto fluorescence at 590 nm (red) in HepG2 cells (AID 720674)
Outline: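 Rose Bengal sodium served as the red fluorophore standard. HepG2 monolayers (overnight attachment, MEM with 10% FBS) were exposed to test compounds for 1 hr at 37 C and read at Ex 540/Em 590 nm.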

[8] = qHTS assay to test for compound auto fluorescence at 535 nm (green) in HepG2 cells (AID 720675)
[9] = qHTS assay to test for compound auto fluorescence at 460 nm (blue) in HEK293 cells (AID 720678)
Outline: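 HEK293, 2,000 cells/well, 10% dialyzed FBS; attach 4-5 hr 37C; pin compound or DMSO; o/n 37C/5% CO2; fluorescence 405/460 nm; triamterene-equivalent units.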

[10] = qHTS assay to test for compound auto fluorescence at 590 nm (red) in HEK293 cells (AID 720679)
Outline: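 Intensity at 540nm excitation and 590nm emission is reported as Rose Bengal sodium-equivalent autofluorescence. Measurements followed overnight exposure (37C, 5% CO2) of HEK293 cells, 2,000 per well, to 23 nL compound.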

[11] = qHTS assay to test for compound auto fluorescence at 535 nm (green) in HEK293 cells (AID 720680)
[12] = qHTS assay to test for compound auto fluorescence at 460 nm (blue) in HEK293 cell free culture (AID 720681)
Outline: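 Test compounds were pinned into cell-free culture medium (DMEM with 10% FBS) and fluorescence was read directly at Ex/Em 405/460 nm. Signals were expressed as fluorescence equivalents of triamterene, with DMSO vehicle as control.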

[13] = qHTS assay to test for compound auto fluorescence at 535 nm (green) in HEK293 cell free culture (AID 720682)
Outline: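 Compounds were pin-transferred into cell-free DMEM with 10% FBS, and green fluorescence was read at excitation 485 nm and emission 535 nm. Intensities were expressed as fluorescein-equivalent values.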

[14] = qHTS assay to test for compound auto fluorescence at 590 nm (red) in HEK293 cell free culture (AID 720683)
Outline: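 Tox21 10K library compounds were pinned into cell-free DMEM with 10% FBS and fluorescence was read at excitation 540 nm. Activity is expressed as Rose Bengal sodium equivalency.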

[15] = qHTS assay to test for compound auto fluorescence at 590 nm (red) in HepG2 cell free culture (AID 720684)
Outline: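 Ex 540 / Em 590 nm read of compound in cell-free MEM (10% FBS). Rose Bengal sodium reference.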

[16] = qHTS assay to test for compound auto fluorescence at 460 nm (blue) in HepG2 cell free culture (AID 720685)
Outline: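 Cell-free plates of MEM plus 10% FBS received 23 nL compound or DMSO vehicle; blue-channel (405/460 nm) intensity scored against triamterene as reference fluorophore.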

[17] = qHTS assay to test for compound auto fluorescence at 535 nm (green) in HepG2 cell free culture (AID 720686)
[18] = qHTS assay to test for compound auto fluorescence at 460 nm (blue) in HepG2 cells (AID 720687)
Outline: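 Cells (2,000/well in MEM with 10% FBS) attached overnight at 37 C, then were exposed to compound or DMSO for 1 hr at 37 C, 5% CO2. Fluorescence read at Ex/Em 405/460 nm, expressed as triamterene-equivalent signal.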

[19] = biological target: Glucocorticoid receptor (Homo sapiens) (UniProt P04150); assay: qHTS assay to identify small molecule agonists of the glucocorticoid receptor (GR) signaling pathway (AID 720691; active = well fitted activation curve with a large enough effect in the signal ratio in the repeat runs, not every such curve was filed as active; the % refers to the signal ratio)
Outline: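 Steps: seed GR-bla HeLa cells, incubate 4 h at 37 C/5% CO2; pin-transfer DMSO-dissolved compounds; incubate 18 h at 37 C; add LiveBLAzer B/G FRET substrate; after 2 h at room temperature, measure fluorescence.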

[20] = biological target: Glucocorticoid receptor (Homo sapiens) (UniProt P04150); assay: qHTS assay to identify small molecule antagonists of the glucocorticoid receptor (GR) signaling pathway (AID 720692; active = well fitted inhibition curve with a large enough effect in the signal ratio in the repeat runs, not every such curve was filed as active; the % refers to the signal ratio)
Outline: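 Antagonism was scored as loss of dexamethasone-driven (5 nM final) reporter signal in HeLa cells bearing a glucocorticoid response element–beta-lactamase construct, after 18 h compound exposure at 37 C and 2 h FRET substrate loading.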
% is scaled to controls: 0 for no effect and ±100 for the full control effect.

Chain of Glucocorticoid receptor (Homo sapiens) (P04150 whole entry, looked up): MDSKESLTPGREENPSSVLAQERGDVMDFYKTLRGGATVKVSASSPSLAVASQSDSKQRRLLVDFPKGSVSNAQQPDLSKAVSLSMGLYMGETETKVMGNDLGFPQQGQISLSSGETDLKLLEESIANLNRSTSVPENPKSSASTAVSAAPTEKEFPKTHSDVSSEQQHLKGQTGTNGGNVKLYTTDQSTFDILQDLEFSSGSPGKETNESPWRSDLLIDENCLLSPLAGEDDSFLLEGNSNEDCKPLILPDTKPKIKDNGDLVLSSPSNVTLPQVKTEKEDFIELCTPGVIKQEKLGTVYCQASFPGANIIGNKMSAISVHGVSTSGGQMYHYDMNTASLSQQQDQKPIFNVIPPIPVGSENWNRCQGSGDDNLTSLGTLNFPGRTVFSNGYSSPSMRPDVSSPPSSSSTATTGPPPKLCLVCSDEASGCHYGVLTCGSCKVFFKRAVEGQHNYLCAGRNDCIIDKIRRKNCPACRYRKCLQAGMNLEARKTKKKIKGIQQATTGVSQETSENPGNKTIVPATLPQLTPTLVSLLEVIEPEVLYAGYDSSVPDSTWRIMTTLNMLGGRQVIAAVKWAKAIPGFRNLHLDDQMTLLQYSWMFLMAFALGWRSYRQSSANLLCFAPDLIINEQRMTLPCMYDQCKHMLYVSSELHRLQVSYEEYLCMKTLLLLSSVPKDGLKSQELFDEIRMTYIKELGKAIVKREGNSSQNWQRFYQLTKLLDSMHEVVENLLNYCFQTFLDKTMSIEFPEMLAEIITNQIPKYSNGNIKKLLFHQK

O=C(CN1CCNCC1)NC1CCCCC1
inactive: outcome [1] | outcome [2] | outcome [3] | Potency [4] | outcome [5] | Potency [6] | outcome [7] | outcome [8] | outcome [9] | outcome [10] | outcome [11] | outcome [12] | outcome [13] | outcome [14] | outcome [15] | outcome [16] | outcome [17] | outcome [18] | Potency [19] | outcome [20]

CC1OCCC1=O (stereo not drawn)
inactive: outcome [1] | outcome [2] | outcome [3] | Potency [4] | outcome [5] | Potency [6] | outcome [7] | outcome [8] | outcome [9] | outcome [10] | outcome [11] | outcome [12] | outcome [13] | outcome [14] | outcome [15] | outcome [16] | outcome [17] | outcome [18] | Potency [19] | outcome [20]

CCC(C)C(=O)OCCc1ccccc1 (stereo not drawn)
inactive: outcome [1] | outcome [2] | outcome [3] | Potency [4] | outcome [5] | Potency [6] | outcome [7] | outcome [8] | outcome [9] | outcome [10] | outcome [11] | outcome [12] | outcome [13] | outcome [14] | outcome [15] | outcome [16] | outcome [17] | outcome [18] | Potency [19]

CC(C)(C)NC[C@H](O)COc1cccc2c1CCCC2=O
inactive: outcome [1] | outcome [2] | outcome [3] | Potency [4] | outcome [5] | Potency [6] | fluorescence, relative to Rose Bengal [7] -0.105% [at 18.6 µM] | fluorescence, % of fluorescein control [8] 0.0562% [at 18.6 µM] | fluorescence, % of triamterene [9] 0.103% [at 18.6 µM] | fluorescence, % of fluorescent control [10] 0.133% [at 18.6 µM] | fluorescence, % of fluorescein [11] 0.0019% [at 18.6 µM] | fluorescence, % of fluorescent control [12] 0.0024% [at 18.6 µM] | activity change [13] -0.0347% [at 18.6 µM] | fluorescence, % of fluorescent control [14] -0.286% [at 18.6 µM] | fluorescence, % of Rose Bengal [15] 0.355% [at 18.6 µM] | fluorescence, % of fluorescent control [16] -0.0088% [at 18.6 µM] | fluorescence, % of fluorescein control [17] -0.0049% [at 18.6 µM] | fluorescence, % of fluorescent control [18] 0.0464% [at 18.6 µM] | Potency [19] | outcome [20]

Cc1ncc([N+](=O)[O-])n1CC(C)O (stereo not drawn)
inactive: outcome [1] | outcome [2] | outcome [3] | Potency [4] | outcome [5] | Potency [6] | outcome [7] | outcome [8] | outcome [9] | outcome [10] | outcome [11] | outcome [12] | outcome [13] | outcome [14] | outcome [15] | outcome [16] | outcome [17] | outcome [18] | Potency [19] | outcome [20]

CC1=C(O)C(=O)C(C)O1 (stereo not drawn)
inactive: outcome [1] | outcome [2] | outcome [3] | Potency [4] | outcome [5] | Potency [6] | outcome [7] | outcome [8] | outcome [9] | outcome [10] | outcome [11] | outcome [12] | outcome [13] | outcome [14] | outcome [15] | outcome [16] | outcome [17] | outcome [18] | Potency [19]

OCC1CCC(CO)CC1 (stereo not drawn)
inactive: outcome [1] | outcome [2] | outcome [3] | Potency [4] | outcome [5] | Potency [6] | outcome [7] | outcome [8] | outcome [9] | outcome [10] | outcome [11] | outcome [12] | outcome [13] | outcome [14] | outcome [15] | outcome [16] | outcome [17] | outcome [18] | Potency [19] | outcome [20]

CCCSSCCC
inactive: outcome [1] | outcome [2] | outcome [3] | Potency [4] | outcome [5] | Potency [6] | outcome [7] | outcome [8] | outcome [9] | outcome [10] | outcome [11] | outcome [12] | outcome [13] | outcome [14] | outcome [15] | outcome [16] | outcome [17] | outcome [18] | Potency [19] | outcome [20]

Nc1nc(-c2ccccc2)c(Br)c(=O)[nH]1
inactive: outcome [1] | outcome [2] | outcome [3] | Potency [4] | outcome [5] | Potency [6] | outcome [7] | outcome [8] | outcome [9] | outcome [10] | outcome [11] | outcome [12] | outcome [13] | outcome [14] | outcome [15] | outcome [16] | outcome [17] | outcome [18] | Potency [19]

NCc1ccc(S(N)(=O)=O)cc1
inactive: outcome [1] | outcome [2] | outcome [3] | Potency [4] | outcome [5] | Potency [6] | fluorescence, relative to Rose Bengal [7] -0.36% [at 18.6 µM] | fluorescence, % of fluorescein control [8] -0.119% [at 18.6 µM] | fluorescence, % of triamterene [9] 0.204% [at 18.6 µM] | fluorescence, % of fluorescent control [10] -0.0605% [at 18.6 µM] | fluorescence, % of fluorescein [11] 0.0433% [at 18.6 µM] | fluorescence, % of fluorescent control [12] 0.104% [at 18.6 µM] | activity change [13] -0.0097% [at 18.6 µM] | fluorescence, % of fluorescent control [14] 0.469% [at 18.6 µM] | fluorescence, % of Rose Bengal [15] 0.496% [at 18.6 µM] | fluorescence, % of fluorescent control [16] 0.0628% [at 18.6 µM] | fluorescence, % of fluorescein control [17] 0.0245% [at 18.6 µM] | fluorescence, % of fluorescent control [18] 0.0103% [at 18.6 µM]

CCCCOC(=O)C(C)O (stereo not drawn)
inactive: outcome [1] | outcome [2] | outcome [3] | Potency [4] | outcome [5] | Potency [6] | outcome [7] | outcome [8] | outcome [9] | outcome [10] | outcome [11] | outcome [12] | outcome [13] | outcome [14] | outcome [15] | outcome [16] | outcome [17] | outcome [18] | Potency [19] | outcome [20]

CC/C(C)=N\O[Si](C)(O/N=C(\C)CC)O/N=C(\C)CC
inactive: outcome [1] | outcome [2] | outcome [3] | Potency [4] | outcome [5] | Potency [6] | outcome [7] | outcome [8] | outcome [9] | outcome [10] | outcome [11] | outcome [12] | outcome [13] | outcome [14] | outcome [15] | outcome [16] | outcome [17] | outcome [18]

N#CCC(=O)NN
inactive: outcome [1] | outcome [2] | outcome [3] | Potency [4] | outcome [5] | Potency [6] | outcome [7] | outcome [8] | outcome [9] | outcome [10] | outcome [11] | outcome [12] | outcome [13] | outcome [14] | outcome [15] | outcome [16] | outcome [17] | outcome [18] | Potency [19] | outcome [20]

O=[N+]([O-])c1c(Cl)cc(Cl)cc1Cl
inactive: outcome [1] | outcome [2] | outcome [3] | Potency [4] | outcome [5] | Potency [6] | outcome [7] | outcome [8] | outcome [9] | outcome [10] | outcome [11] | outcome [12] | outcome [13] | outcome [14] | outcome [15] | outcome [16] | outcome [17] | outcome [18] | Potency [19] | outcome [20]
